{"source": "the supplement of paper PMC9925115", "note": "Structures can show the parent of a compound that is named as a salt. ± gives the uncertainty stated by the source.", "data": [{"system": "FLX1", "experiment": "cell viability z-score within plate (CellTiter-Glo), mean of 3 biological replicates; higher = higher viability relative to plate (less growth inhibition)", "settings": "2 µM; time (hr): 120", "procedure": "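FLX1 fibrolamellar carcinoma cells (DNAJB1-PRKACA fusion), 600 cells/well in 384-well plates, treated with a Selleck kinase inhibitor library (L1200) at 2 uM for 5 days (120 hr); viability by CellTiter-Glo. A z-score was computed within each plate and averaged over three biological replicates.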", "values": [{"smiles": "N#Cc1c(O)c2c(-c3ccc(-c4ccccc4O)cc3)csc2[nH]c1=O", "cell viability z-score within plate": "0.457 ± 0.29"}, {"smiles": "C[C@@H](Oc1cc(-n2cnc3ccc(CN4CCN(C)CC4)cc32)sc1C(N)=O)c1ccccc1C(F)(F)F", "cell viability z-score within plate": "0.737 ± 0.18"}, {"smiles": "CCOc1ccn(-c2ccc(F)cc2)c(=O)c1C(=O)Nc1ccc(Oc2ccnc(N)c2Cl)c(F)c1", "cell viability z-score within plate": "-0.36 ± 1.2"}, {"smiles": "O=c1cc(N2CCOCC2)oc2c(-c3ccccc3)cccc12", "cell viability z-score within plate": "0.828 ± 0.37"}, {"smiles": "COc1ccc(-c2ccc3ncc4c(c3c2)n(-c2ccc(N3CCNCC3)c(C(F)(F)F)c2)c(=O)n4C)cn1", "cell viability z-score within plate": "0.514 ± 0.38"}, {"smiles": "CCOc1cc2ncc(C#N)c(Nc3ccc(F)c(Cl)c3)c2cc1NC(=O)/C=C/CN(C)C", "note": "[Pelitinib (EKB-569)]", "cell viability z-score within plate": "-1.38 ± 0.64"}, {"smiles": "Cc1cc(Nc2nc(N[C@@H](C)c3ncc(F)cn3)ncc2Cl)[nH]n1", "cell viability z-score within plate": "-0.166 ± 0.46"}, {"smiles": "Cn1cnc2c(F)c(Nc3ccc(Br)cc3Cl)c(C(=O)NOCCO)cc21", "note": "[Selumetinib (AZD6244)]", "cell viability z-score within plate": "-0.403 ± 0.49"}, {"smiles": "CNCc1ccc(-c2cc(-c3nc(-c4ccc(S(=O)(=O)C(C)C)cc4)cnc3N)on2)cc1", "cell viability z-score within plate": "0.59 ± 0.39"}, {"smiles": "O=C1c2ccc(Nc3ccc(F)cc3F)cc2CCc2ccc(OC[C@H](O)CO)cc21", "note": "[Skepinone-L]", "cell viability z-score within plate": "-1.21 ± 0.79"}, {"smiles": "Nc1nc(N)c2nc(-c3cccc(O)c3)c(-c3cccc(O)c3)nc2n1", "cell viability z-score within plate": "0.649 ± 0.23"}, {"smiles": "COc1cc2c(Oc3ccc(NC(=O)C4(C(=O)Nc5ccc(F)cc5)CC4)cc3F)ccnc2cc1OCCCN1CCOCC1", "cell viability z-score within plate": "-0.77 ± 2.3"}, {"smiles": "O=C(c1ccc(/C=C/c2n[nH]c3ccccc23)cc1)N1CCNCC1", "cell viability z-score within plate": "0.449 ± 0.26"}, {"smiles": "COc1ccc(COc2cc3oc(=O)c4cc(C(C)O)ccc4c3cc2OC)cc1", "note": "(stereo not given) [Palomid 529 (P529)]", "cell viability z-score within plate": "0.0682 ± 0.42"}, {"smiles": "Cc1nc(Nc2ncc(C(=O)Nc3c(C)cccc3Cl)s2)cc(N2CCN(CCO)CC2)n1", "note": "[Dasatinib]", "cell viability z-score within plate": "-1.19 ± 0.2"}, {"smiles": "Cn1cc(/C=C2\\C(=O)Nc3cccnc32)c2ccccc21", "cell viability z-score within plate": "0.84 ± 0.29"}, {"smiles": "O=C1NC(=O)C(c2cnc3ccccn23)=C1c1cn2c3c(cc(F)cc13)CN(C(=O)N1CCCCC1)CC2", "cell viability z-score within plate": "1.17 ± 1.1"}, {"smiles": "CCS(=O)(=O)c1cccc(-c2cc(C(=O)NC3CCN(C)CC3)c(C)c3[nH]c4ncc(C)cc4c23)c1", "cell viability z-score within plate": "0.278 ± 0.45"}, {"smiles": "CN(C)C/C=C/C(=O)Nc1cc2c(Nc3ccc(F)c(Cl)c3)ncnc2cc1O[C@H]1CCOC1", "note": "[Afatinib (BIBW2992)]", "cell viability z-score within plate": "-0.688 ± 0.67"}, {"smiles": "CS(=O)(=O)CCNCc1ccc(-c2ccc3ncnc(Nc4ccc(OCc5cccc(F)c5)c(Cl)c4)c3c2)o1", "note": "[Lapatinib]", "cell viability z-score within plate": "0.823 ± 0.37"}, {"smiles": "CCC[C@H](NC(=O)/C(C#N)=C/c1cccc(Br)n1)c1ccccc1", "note": "[Degrasyn (WP1130)]", "cell viability z-score within plate": "-0.0534 ± 0.15"}, {"smiles": "CNC(=O)c1cc(Oc2ccc(NC(=O)Nc3ccc(Cl)c(C(F)(F)F)c3)cc2)ccn1", "note": "[Sorafenib]", "cell viability z-score within plate": "-1.7 ± 1.3"}, {"smiles": "C#Cc1cccc(Nc2ncnc3cc4c(cc23)OCCOCCOCCO4)c1", "note": "[Icotinib]", "cell viability z-score within plate": "0.676 ± 0.52"}, {"smiles": "CC(C)(C)c1nc(-c2cccc(NS(=O)(=O)c3c(F)cccc3F)c2F)c(-c2ccnc(N)n2)s1", "cell viability z-score within plate": "0.0787 ± 0.036"}, {"smiles": "CCn1c(-c2nonc2N)nc2c(C#CC(C)(C)O)ncc(OC[C@H]3CCCNC3)c21", "cell viability z-score within plate": "-1.24 ± 0.86"}, {"smiles": "CC(=O)Nc1cccc(-n2c(=O)n(C3CC3)c(=O)c3c(Nc4ccc(I)cc4F)n(C)c(=O)c(C)c32)c1", "cell viability z-score within plate": "0.929 ± 0.43"}, {"smiles": "Cc1cc(NC(=O)c2cccc(NC(=O)/C=C/CN(C)C)c2)ccc1Nc1nccc(-c2cccnc2)n1", "cell viability z-score within plate": "0.657 ± 0.22"}, {"smiles": "O=S(=O)(c1cccc2cnccc12)N1CCCNCC1", "note": "[Fasudil (HA-1077) HCl]", "cell viability z-score within plate": "0.511 ± 0.42"}, {"smiles": "Cc1[nH]nc2ccc(-c3cncc(OC[C@@H](N)Cc4ccccc4)c3)cc12", "cell viability z-score within plate": "0.657 ± 0.13"}, {"smiles": "O=C1NC(=O)[C@@H](c2cn3c4c(cccc24)CCC3)[C@@H]1c1c[nH]c2ccccc12", "note": "[Tivantinib (ARQ 197)]", "cell viability z-score within plate": "-1.26 ± 0.51"}, {"smiles": "O=C(c1ccc(Nc2nccc(-c3cc4ccccc4s3)n2)cc1)N1CCC(N2CCCC2)CC1", "note": "[IKK-16 (IKK Inhibitor VII)]", "cell viability z-score within plate": "0.237 ± 0.33"}, {"smiles": "Cc1c(NC(=O)c2ccc(C(C)(C)C)cc2)cccc1-c1cn(C)c(=O)c(Nc2ccc(C(=O)N3CCOCC3)cc2)n1", "cell viability z-score within plate": "0.367 ± 0.26"}, {"smiles": "C[C@H](NC(=O)/C(C#N)=C/c1cccc(Br)n1)c1ccccc1", "cell viability z-score within plate": "0.427 ± 0.59"}, {"smiles": "CO[C@H]1C[C@@H]2CC[C@@H](C)[C@@](O)(O2)C(=O)C(=O)N2CCCC[C@H]2C(=O)O[C@H]([C@H](C)C[C@@H]2CC[C@@H](OCCO)[C@H](OC)C2)CC(=O)[C@H](C)/C=C(\\C)[C@@H](O)[C@@H](OC)C(=O)[C@H](C)C[C@H](C)/C=C/C=C/C=C/1C", "note": "[Everolimus (RAD001)]", "cell viability z-score within plate": "-0.497 ± 1.1"}, {"smiles": "Oc1ccc(-c2nc(-c3ccc(F)cc3)c(-c3ccncc3)[nH]2)cc1", "cell viability z-score within plate": "-1.48 ± 1.1"}, {"smiles": "CNC(=O)c1cc(COc2nnc(Nc3ccc(Cl)cc3)c3ccoc23)ccn1", "note": "[Telatinib]", "cell viability z-score within plate": "-1.65 ± 1.2"}, {"smiles": "O=C1NCCc2[nH]c(-c3ccncc3)cc21", "cell viability z-score within plate": "0.309 ± 0.59"}, {"smiles": "COc1cc(N2CCC(N)CC2)ccc1Nc1ncc(Cl)c(-c2c[nH]c3ccccc23)n1", "cell viability z-score within plate": "-0.695 ± 0.23"}, {"smiles": "COc1cc2ncnc(Nc3ccc(F)c(Cl)c3)c2cc1NC(=O)/C=C/CN1CCCCC1", "cell viability z-score within plate": "0.26 ± 0.81"}, {"smiles": "Cc1cc(Nc2ncc(Cl)c(Nc3ccccc3S(=O)(=O)C(C)C)n2)c(OC(C)C)cc1C1CCNCC1", "note": "[Ceritinib (LDK378)]", "cell viability z-score within plate": "0.337 ± 0.65"}]}]}
